Reference: PubChem BioAssay (NCI)
Where “and” joins values, the source holds several entries; their conditions need not be identical. Equal entries are not always repeated. Compounds without any hit were thinned out: in the full panel of roughly 83,000, 20% have a hit.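 Activity criterion: percent growth below 10, measured after cells in 96-well plates were exposed to a single compound concentration for 48 hours.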 Calls of active or inactive are those of the source.

Legend:
Assay in all cases: NCI-60 one-dose screen, 48 h (100 = growth as untreated, 0 = no growth, -100 = all killed)
Conditions in all cases: 10 µM unless noted
[1] = system: RPMI-8226 leukemia
[2] = system: OVCAR-8 ovarian
[3] = system: OVCAR-5 ovarian
[4] = system: OVCAR-4 ovarian
[5] = system: SK-OV-3 ovarian
[6] = system: OVCAR-3 ovarian
[7] = system: HS 578T breast
[8] = system: BT-549 breast
[9] = system: MDA-MB-435 melanoma
[10] = system: SW-620 colon
[11] = system: MCF7 breast
[12] = system: HCT-116 colon
[13] = system: HCC-2998 colon
[14] = system: T-47D breast
[15] = system: KM12 colon
[16] = system: IGROV1 ovarian
[17] = system: NCI/ADR-RES ovarian

Measured: growth

O=C1NC(=O)C2(CCc3ccccc32)N1 (centres undefined)
inactive: [1] 106% and 95.6% | [2] 110% and 102% | [3] 108% and 78.7% | [4] 103% and 108% | [5] 114% and 101% | [6] 99.5% and 114% | [7] 121% | [8] 115% and 98.1% | [9] 107% and 129% | [10] 117% | [11] 92.9% and 110% | [12] 113% and 96.3% | [13] 103%

COc1cc(Nc2nc3ccccc3nc2NS(=O)(=O)c2ccc(NC(=O)c3ccc(C)c(OC)c3)cc2)cc(OC)c1
71.2% (inactive) and 3.89% (active): [3]
36.6% (inactive) and 5.28% (active): [11]
active: [1] 8.4% | [7] 3.34%
68.3% (inactive) and 3.11% (active): [9]
39.6% (inactive) and -6.94% (active): [8]
43.3% (inactive) and -2.71% (active): [4]
inactive: [10] 52% and 28.1% | [12] 69.9% and 18.2% | [13] 68.5% | [15] 54% and 13.9%
46.6% (inactive) and 5.53% (active): [2]
49% (inactive) and -44% (active): [5]
51.6% (inactive) and 6.96% (active): [6]
35.9% (inactive) and -31.1% (active): [14]

CC1CCCC(=O)O1 (centres undefined)
inactive: [1] 96.7% and 94.7% | [2] 110% and 95.2% | [3] 101% | [4] 96% and 104% | [16] 96% and 99.9% | [6] 103% and 115% | [7] 110% and 105% | [17] 103% and 99.8% | [14] 101% and 106% | [8] 104% and 105% | [9] 97.2% and 107% | [10] 105% and 104% | [11] 96.3% and 101% | [12] 105% and 94.6% | [13] 98.3% | [15] 97.7% and 106%

O=C1NC(N/N=C\C(O)C(O)C(O)C(O)CO)=N/C1=C\c1ccc(Cl)cc1 (centres undefined)
inactive: [11] 58.4% [100 µM] and 13.9% [100 µM]

CNC(=O)c1cccnc1
inactive: [1] 112% | [2] 100% | [3] 110% | [4] 108% | [16] 111% | [6] 116% | [7] 107% | [17] 97% | [8] 101% | [9] 105% | [10] 106% | [12] 103% | [13] 110% | [15] 110%

CC1(C)C2CCC1(CS(=O)(=O)O)C(=O)C2 (centres undefined)
inactive: [4] 95.1% | [7] 112%

O=C(/C=C/c1ccccn1)c1ccccc1O
9.46% (active) and 97.3% (inactive): [13]
inactive: [2] 54.4% and 84.8% | [3] 77.1% and 92.3% | [4] 101% and 88.2% | [16] 38.1% and 66.6% | [6] 84.4% and 44.9% | [7] 87.2% | [8] 112% | [9] 58.2% and 75.2% | [10] 46.1% and 73.8% | [11] 37.9% and 37.4% | [12] 44.6%
active: [1] 2.44% and -0.787%

CC(O)Cn1cnc2c1c(=O)n(C)c(=O)n2C (centres undefined)
inactive: [2] 97.6% | [3] 125% | [4] 96.5% | [5] 103% | [16] 90.6% | [6] 108% | [14] 85.8% | [8] 83.5% | [9] 109% | [10] 113% | [11] 92.8% | [12] 102% | [13] 106% | [15] 104%

N/N=C(\C(=O)Nc1ccc([N+](=O)[O-])cc1)C(C1=Nc2cc([N+](=O)[O-])ccc2NC1)[N+](=O)[O-] (centres undefined)
inactive: [11] 45.9% [100 µM] and 33.8% [100 µM]

OCc1ccccn1
inactive: [2] 108% | [3] 105% | [4] 113% | [5] 117% | [6] 112% | [7] 106% | [17] 109% | [14] 107% | [8] 103% | [9] 103% | [10] 104% | [12] 104% | [13] 109% | [15] 110%

NC(N)=Nc1ccc(CC(N)C(=O)O)cc1 (centres undefined)
inactive: [11] 93.7% [12.5 µM] and 76.9% [12.5 µM]
